Records with an inconclusive call do not appear. A call without a number means that no potency is given here. A number with no mark means an inactive call. Calls of active or inactive are those of the source. Calls follow the shape of the dose curve; as a rule, active = well fitted curve in the direction sought with a large enough effect; inconclusive = small, poorly fitted or top-dose-only effect, or another doubt; inactive = no such curve, though single readings can be large; an effect the other way counts as inactive or inconclusive.
Columns and labels:
[1] = target: Rap guanine nucleotide exchange factor 3 (Homo sapiens) (UniProt O95398); assay: Confirmatory qHTS for agonist of cAMP-regulated guanine nucleotide exchange factor 3 (EPAC1) (AID 1645881); also: nearly all actives have a fitted effect of over 75% in size; also: potency is read from the fitted curve at half-maximal effect
[2] = target: Rap guanine nucleotide exchange factor 4 (Homo sapiens) (UniProt Q8WZA2); assay: Confirmatory qHTS for antagonist of cAMP-regulated guanine nucleotide exchange factor 4 (EPAC2) (AID 1645885); also: nearly all actives have a fitted effect of over 25% in size; also: potency is read from the fitted curve at half-maximal effect
[3] = target: Rap guanine nucleotide exchange factor 3 (Homo sapiens) (UniProt O95398); assay: Counterscreen qHTS for antagonist of cAMP-regulated guanine nucleotide exchange factor 3 (EPAC1) (AID 1645888);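 also: fluorescence loss as bound BODIPY-GDP is released from Rap1B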
Method in brief: (§1)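 Rap1B–BODIPY-GDP (250 nM) with 50 uM GDP; compounds pin-transferred to 9.74 nM–152 uM final (activator) or from 7.32 nM upwards (inhibitor). Fluorescence Ex/Em 480/540 nm read at 5 and 30 min, then after adding cAMP or buffer, at room temperature.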

[4] = target: Rap guanine nucleotide exchange factor 3 (Homo sapiens) (UniProt O95398); assay: Counterscreen qHTS for agonist of cAMP-regulated guanine nucleotide exchange factor 3 (EPAC1) (AID 1645889); also: nearly all actives have a fitted effect of over 40% in size; also: potency is read from the fitted curve at half-maximal effect
Method in brief: as §1

Rap guanine nucleotide exchange factor 4 (Homo sapiens), sequence (Q8WZA2 whole entry, looked up): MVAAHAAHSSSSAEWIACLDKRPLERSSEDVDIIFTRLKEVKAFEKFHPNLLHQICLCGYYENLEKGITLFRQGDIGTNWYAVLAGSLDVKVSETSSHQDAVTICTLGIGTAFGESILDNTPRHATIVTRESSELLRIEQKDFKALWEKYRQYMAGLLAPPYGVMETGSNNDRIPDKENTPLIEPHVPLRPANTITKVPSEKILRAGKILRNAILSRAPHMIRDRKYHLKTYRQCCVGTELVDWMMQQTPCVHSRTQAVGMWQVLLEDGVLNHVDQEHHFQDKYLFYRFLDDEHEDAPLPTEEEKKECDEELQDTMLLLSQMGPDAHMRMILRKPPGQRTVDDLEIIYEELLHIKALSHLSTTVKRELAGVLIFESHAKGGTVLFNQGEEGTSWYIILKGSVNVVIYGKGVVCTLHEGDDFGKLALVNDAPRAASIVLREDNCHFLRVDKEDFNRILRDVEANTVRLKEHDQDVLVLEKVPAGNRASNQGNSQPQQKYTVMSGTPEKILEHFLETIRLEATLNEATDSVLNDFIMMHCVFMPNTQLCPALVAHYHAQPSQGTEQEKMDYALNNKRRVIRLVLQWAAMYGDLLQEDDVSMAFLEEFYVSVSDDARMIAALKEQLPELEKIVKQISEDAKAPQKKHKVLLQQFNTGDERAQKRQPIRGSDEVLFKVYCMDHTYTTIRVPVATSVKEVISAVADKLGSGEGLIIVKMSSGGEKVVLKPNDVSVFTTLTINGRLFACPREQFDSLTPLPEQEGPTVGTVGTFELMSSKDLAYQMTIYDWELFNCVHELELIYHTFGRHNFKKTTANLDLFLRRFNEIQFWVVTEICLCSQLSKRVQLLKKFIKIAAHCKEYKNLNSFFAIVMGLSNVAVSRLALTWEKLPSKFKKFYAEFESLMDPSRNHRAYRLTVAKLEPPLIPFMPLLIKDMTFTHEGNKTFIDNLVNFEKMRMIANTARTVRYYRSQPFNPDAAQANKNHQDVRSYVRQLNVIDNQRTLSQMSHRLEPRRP
Rap guanine nucleotide exchange factor 3 (Homo sapiens), sequence (O95398 whole entry, looked up): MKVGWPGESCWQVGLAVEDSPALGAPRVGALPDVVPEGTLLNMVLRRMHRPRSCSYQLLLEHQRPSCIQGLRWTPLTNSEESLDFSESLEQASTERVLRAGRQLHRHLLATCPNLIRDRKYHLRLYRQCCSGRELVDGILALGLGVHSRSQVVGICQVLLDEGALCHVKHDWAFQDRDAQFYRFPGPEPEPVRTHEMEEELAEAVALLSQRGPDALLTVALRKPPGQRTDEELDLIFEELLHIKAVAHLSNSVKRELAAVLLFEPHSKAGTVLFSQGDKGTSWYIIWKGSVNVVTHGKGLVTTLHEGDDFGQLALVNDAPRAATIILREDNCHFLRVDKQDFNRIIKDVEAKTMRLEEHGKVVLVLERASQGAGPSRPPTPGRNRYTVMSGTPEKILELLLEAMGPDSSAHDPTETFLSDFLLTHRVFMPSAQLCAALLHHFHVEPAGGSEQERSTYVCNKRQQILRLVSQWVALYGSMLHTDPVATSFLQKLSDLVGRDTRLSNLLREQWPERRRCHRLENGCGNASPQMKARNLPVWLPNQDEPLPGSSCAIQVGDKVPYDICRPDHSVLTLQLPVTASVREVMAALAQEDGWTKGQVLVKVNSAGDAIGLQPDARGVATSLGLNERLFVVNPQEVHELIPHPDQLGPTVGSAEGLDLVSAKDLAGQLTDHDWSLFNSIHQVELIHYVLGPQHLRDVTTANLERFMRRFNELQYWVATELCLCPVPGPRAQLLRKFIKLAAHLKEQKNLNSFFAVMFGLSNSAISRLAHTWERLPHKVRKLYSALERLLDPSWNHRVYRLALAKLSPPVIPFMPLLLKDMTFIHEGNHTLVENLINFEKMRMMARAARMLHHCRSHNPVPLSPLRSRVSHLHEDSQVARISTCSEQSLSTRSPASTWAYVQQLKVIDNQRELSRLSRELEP

Compound | Potency [1] | Potency [2] | Potency [3] | Potency [4] | activity change, negative = inhibition [3] | outcome [2]
O=C(O)c1ccc(NS(=O)(=O)c2ccc3c(c2)C2C=CCC2C(c2ccccc2F)N3)cc1 (stereo not given) | inactive | 75.7 µM (active) | inactive | 44.7 µM (active) | – | –
CCOc1ccc(C2C3=C(CCCC3=O)Nc3ccc4ncccc4c32)cc1 (stereo not given) | inactive | – | – | – | -12.5% [at 30.8 µM] | –
COc1ccc(OC)c(NC(=O)CSc2ncnc3sc(C)cc23)c1 | inactive | inactive | inactive | inactive | – | –
O=[N+]([O-])c1cccc(S(=O)(=O)Nc2cccc(-c3ccc(N4CCCC4)nn3)c2)c1 | inactive | – | inactive | – | – | inactive [at 12.7 µM]
CC1=CC(C)(C)N2C(=O)C(=Nc3ccc(O)cc3)c3cccc1c32 | inactive | inactive | inactive | inactive | – | –
COc1ccc(OC)c(NC(=O)CSc2nccn2-c2cc(C)cc(C)c2)c1 | inactive | inactive | inactive | inactive | – | –
COc1ccc(/C=C2\SC(=S)N(CCC(=O)N3CCCCC3CCO)C2=O)cc1 (stereo not given) | inactive | inactive | inactive | inactive | – | –
CN(C)c1ccc(/C=C2\C(=N)N3N=C(CC(=O)N4CCCCC4)SC3=NC2=O)cc1 | inactive | inactive | inactive | inactive | – | –
CC(C)(C)c1cc(NCCCn2ccnc2)n2ncc(-c3ccccc3)c2n1 | inactive | inactive | – | inactive | – | –
Cc1csc2nc(-c3cccc(NC(=O)c4cccc(F)c4)c3)cn12 | inactive | inactive | inactive | – | – | –
Cc1ccc(CNC(=O)c2cccc3c2C(=O)c2ccc(N4CCCCC4)cc2S3(=O)=O)cc1 | 11.2 µM (active) | inactive | – | 11.2 µM (active) | -7.83% [at 30.8 µM] | –
Cc1ccc(C2CC2/C(=N/O)c2ccc(F)cc2)cc1 (stereo not given) | inactive | 37.9 µM (active) | – | inactive | – | –
Cc1nc2c(C(=O)NCc3ccccc3Cl)c[nH]n2c(=O)c1Cc1cccc(Cl)c1 | inactive | inactive | inactive | inactive | – | –
Cc1nc(N)sc1-c1csc(Nc2ncccn2)n1 | inactive | inactive | inactive | inactive | – | –
Cc1ccc(SCC(=O)Nc2ccccc2N2CCOCC2)cc1 | inactive | inactive | inactive | inactive | – | –
Cn1cccc1/C=C1\SC(=S)N(NC(=O)c2cccc(Cl)c2)C1=O | inactive | inactive | inactive | inactive | – | –
Cc1cccc(Cn2nnc3c(=O)[nH]c(C4CCCN(C(=O)c5ccc(C(C)(C)C)cc5)C4)nc32)c1 (stereo not given) | inactive | – | – | inactive | – | inactive [at 12.7 µM]
COc1ccccc1/C=C(/C(=O)OCC(=O)Nc1ccc(N(C)C)cc1)c1ccccc1 | inactive | 5.36 µM (active) | inactive | inactive | – | –
COc1cccc2cc(/C(=N/O)c3ccccc3)oc12 | inactive | inactive | inactive | – | – | –
COc1ccc(NC(=O)COC(=O)CCCOc2ccc(Cl)cc2Cl)cc1Cl | inactive | 6.01 µM (active) | inactive | inactive | – | –
CC1=Nc2ccccc2/C1=C/c1sc(=N)n(-c2nccs2)c1O | inactive | inactive | inactive | 56.2 µM (active) | – | –
O=C1NNC(c2ccccc2)=N/C1=C\c1ccccc1Cl | inactive | inactive | inactive | – | – | –
Cn1cc(/C=C/c2cc[n+](C)cc2)c2cc(F)ccc21 | inactive | inactive | inactive | inactive | – | –
Cc1nc(NC(=O)c2c(-c3ccccc3)c(-c3ccccc3)nn(C)c2=O)sc1C | inactive | inactive | inactive | inactive | – | –
Cc1cccc2sc(N(Cc3cccnc3)C(=O)c3cccs3)nc12 | inactive | inactive | inactive | 25.1 µM (active) | – | –
Cc1ccccc1OCC(=O)Nc1ccc(C(=O)OCc2cc(=O)n3c(C)csc3n2)cc1 | inactive | inactive | inactive | inactive | – | –
CCOc1ccccc1C(=O)N1CCc2cc(OC)c(OC)cc2C1COc1ccc(OC)cc1 (stereo not given) | inactive | inactive | inactive | – | – | –
Cc1nn(-c2ccccc2)c2nc(N)c(C#N)c(-c3ccc(O)c(O)c3)c12 | inactive | inactive | inactive | – | – | –
O=S(=O)(c1cccc2ccccc12)N1CCCCC1 | inactive | 21.3 µM (active) | inactive | inactive | – | –

Reference: PubChem BioAssay (NCATS)
